# Source: PubChem BioAssay
# KB-3-1 tox: kills parental KB-3-1 adenocarcinoma cells; KB-3-1 viability, CellTiter-Glo ATP luminescence, 72 h; 400,000 compounds, 1.4% hits; Potency, µM (series often up to 46.1 µM), actives largely listed as cytotoxic; also: potency is read from the fitted curve at half-maximal effect; nearly all actives have a fitted effect of over 60% in size
#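 Parental KB-3-1 viability, qHTS format: 72 h compound exposure, 37 °C; CellTiter-Glo; media-only wells and DMSO plates as controls; concentration-effect fits on corrected data.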
# HT1080 IDH1KD tx: kills HT-1080 cells with IDH1 knockdown. HT-1080 IDH1 knockdown viability, ATP luminescence, 48 h. Potency, µM (top dose mostly 46.1 µM), inactives show at the highest dose activity, negative = toxicity, hits mostly cytotoxic. 360,000 compounds, 2% hits. AID 686971;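 also: potency is read from the fitted curve at half-maximal effect; 0% = DMSO wells and -100% = cell-free medium wells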
#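 IDH1KD HT-1080 cells, 750/well, RPMI + 5% FBS; compound pinned after 2 h settling; 48 h, 37 °C; CellTiter-Glo luminescence; % activity normalised to DMSO and no-cell wells; curves fitted, classed by r2 and efficacy.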
# KB-V1 MDR tox: kills drug-selected multidrug resistant KB-V1 cells | AID 1347076 | Potency, µM (top dose mostly 46.1 µM), actives largely listed as cytotoxic | KB-V1 MDR cells viability, CellTiter-Glo, 72 h | 400,000 compounds, 3.4% hits; also: potency is read from the fitted curve at half-maximal effect; nearly all actives have a fitted effect of over 60% in size
#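 Compound-treated KB-V1 multidrug-resistant cells, 72 h, 37 degrees C; viability by CellTiter-Glo. Fitted qHTS curves give the values.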
# IL1B secr inh: blocks inflammasome-driven IL-1 beta release; activity change, % at 57.5 µM; THP-1 LPS/ATP IL-1B secretion, AlphaLISA, 16 h; hits give low values; 360,000 compounds, 4.7% hits; AID 743279; in the data active = activity change below about -50%; inconclusive = mostly about -30% to -49%
#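 THP-1 cells pretreated 1 hr with compounds (up to 57.5 uM final), then stimulated with LPS (250 ng/mL final) plus ATP (1.25 mM final); secreted IL-1B measured by AlphaLISA after 16 hr, decreased signal indicating inhibition.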
# HT1080-NT tox: kills 2HG-producing HT-1080-NT fibrosarcoma cells. HT-1080-NT fibrosarcoma viability, CellTiter-Glo ATP luminescence, 48 h. Potency, µM (top dose mostly 46.1 µM), for inactives: at the highest dose activity, negative = less viability, most hits filed as cytotoxic. 360,000 compounds, 1.6% hits. AID 686970;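 also: NT is the 2HG producing partner of a matched IDH1 knockdown line; potency is read from the fitted curve at half-maximal effect; 0% = DMSO-treated cells and -100% = media-only wells without cells; nearly all actives have a fitted effect of over 55% in size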
#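 750 cells/well, RPMI + 5% FBS; 2 h settle, compound pin-transfer, 48 h at 37 degrees C. CellTiter-Glo 10 min RT, luminescence. Normalized to DMSO and media-only wells.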
# An asterisk follows results filed as active; i = inactive; ? = inconclusive; · = not tested or not shown; ! = not confirmed by another sample; [ ] = another dose, or the depositor's remark. An excerpt weighted towards active compounds, which were near 8.8% of everything screened. Unless noted, calls follow the shape of the dose curve; as a rule, active = well fitted curve in the direction sought with a large enough effect; inconclusive = small, poorly fitted or top-dose-only effect, or another doubt; inactive = no such curve, though single readings can be large; an effect the other way counts as inactive or inconclusive. Unless noted, % is scaled to controls: 0 for no effect and ±100 for the full control effect.
SMILES,KB-3-1 tox,HT1080 IDH1KD tx,KB-V1 MDR tox,IL1B secr inh,HT1080-NT tox
CC(=O)c1ccc(NC(=O)c2nc(-c3ccc(Cl)cc3)n3c2CCCCC3)cc1,?,·,i,·,·
NC(=O)c1ccsc1NC(=O)c1ccc2c(c1)CCCC2,?,?,?,-55*,?
COc1ccc(CCNc2nc(-c3sc(C)nc3C)cs2)cc1OC,?,-25%,i,-56*,-6%
Cc1ccc(S(=O)(=O)Nc2ccc(-c3cn4ccc(C)cc4n3)cc2)cc1,i,-3%,i,-12,-16%
CCOc1ccc(C(C)=O)cc1Cn1c(=O)oc2ccccc21,i,-2%,i,-4,1%
O=S(=O)(c1ccc(Cl)c(NC(=S)N/N=C/c2c(F)cccc2F)c1)N1CCOCC1,i,-15%,i,-17,-14%
Cc1ccc(NC2=CC(=O)CC(C)(C)C2)c(N)c1,i,-4%,i,-3,-5%
Cc1cnc(C(=O)N(c2ccc(N3CCOCC3)cc2)C2C(=O)Nc3ccccc3N=C2c2ccc(F)cc2)cn1 (stereo not drawn),i,8%,i,13,6%
CC1CCCCN1C(=O)/C(=C\c1ccccc1)c1ccccc1 (stereo not drawn),i,-30%,i,-18,-5%
COc1ccc(-n2c(-c3ccc(Br)cc3)c[n+]3c2CCCCC3)cc1,3.7µM*,?,i,-78*,-26%
COC(=O)c1ccc(COc2ccccc2/C=C/C(=O)c2ccc(OCC(=O)O)cc2)cc1,i,?,i,-94*,?
N#CCCN1CCN(C(=S)c2ccc(-c3ccc(Cl)c(Cl)c3)o2)CC1,i,?,i,-53*,?
O=c1c2cc(NC(=S)NC3CCN(Cc4ccccc4)CC3)ccc2nc2n1CCCCC2,i,18µM*,i,-14,?
COc1cnc(-c2ccccn2)nc1Sc1c(Cl)cccc1Cl,?,7.9µM*,2.9µM*,33,16µM*
OC[C@@H](O)C1OC2NC(=S)OC2C1O (stereo partly drawn),i,4%,?,11,2%
O=C(CN1C(=O)c2cccnc2Oc2ccc(Cl)cc21)NCCCN1CCCCC1,i,·,i,·,·
O=C(Oc1c(CN2CCOCC2)cc(Cl)c2cccnc12)c1cccs1,?,3.7µM*,?,-58*,2.9µM*
CCCCCCN1Cc2ccccc2C1,i,4%,i,0,12%
Cc1cc(Br)cc2c(C(=O)OCC(=O)c3ccccc3)cc(-c3ccccc3)nc12,i,·,i,·,·
Cc1cccc(NC(=O)CSc2nc3ccccc3c3nc(CCc4c(C)n[nH]c4C)nn23)c1,?,?,23µM*!,-10,?
CO[C@@H]1CN(C)C(=O)c2ccc(NC(=O)c3ccccc3F)cc2OC[C@@H](C)N(CC2CCOCC2)C[C@@H]1C,i,22%,i,0,13%
Cc1ccc(OCC(=O)Nc2sc3c(c2C#N)CCC3)cc1,i,5%,i,?,2%
CN1CCN(Nc2nn3c(=O)c4ccccc4nc3s2)CC1,i,·,?,·,·
O=C(NCc1ccc(Cl)cc1)c1ccc(Cn2cc(C(F)(F)F)ccc2=O)cc1,i,-11%,16µM*,-5,-4%
CCCc1nc2ccccc2c(=O)n1/N=C/c1c(C)[nH]n(-c2ccc(C)cc2)c1=O,8.2µM*,18µM*,16µM*,44,16µM*
SMILES,KB-3-1 tox,HT1080 IDH1KD tx,KB-V1 MDR tox,IL1B secr inh,HT1080-NT tox
C[C@@H](C[C@@H](O)[C@H](O)C(C)(C)O)[C@@H]1CC[C@]2(C)C3=CC[C@H]4C(C)(C)C(=O)CC[C@]4(C)[C@H]3CC[C@@]12C,?,4%,?,-53*,1%
COC(=O)c1ccccc1NC(=O)Cn1nnc2sc(-c3ccccc3)cc2c1=O,i,·,i,·,·
COC(=O)N1CCc2c(sc(NC(=O)C3=COCCO3)c2C#N)C1,2.3µM*,3.7µM*,?,4,4.6µM*
COc1ccc(N2CCN(C(=O)CN3CCN(c4nc(-c5ccc(F)cc5)cs4)CC3)CC2)cc1,23µM*,2%,?,-52*,-6%
O=c1c2ccccc2sn1-c1cc(S(=O)(=O)N2CCOCC2)ccc1N1CCCCC1,i,·,i,·,·
Cc1c(Cl)cccc1NC(=O)Cn1c(=O)n(Cc2nc(-c3ccccc3)no2)c(=O)c2cc3c(cc21)OCO3,i,·,i,·,·
N#Cc1cccc(NC(=O)C2CCN(c3cnccn3)CC2)c1,i,·,i,·,·
Cc1ccc(NC(=O)Cc2ccc3c(c2)CCCC3)cc1C,i,-1%[9.24 µM],i,?,-23%
O=C(NNc1c([N+](=O)[O-])cc(C(F)(F)F)cc1[N+](=O)[O-])c1ccco1,i,?,i,0,21µM*
CS(=O)(=O)N(CC(=O)N1CCCC1)C1CCCCC1,i,6%,i,-3,3%
CC(C)n1c2ccccc2c2nnc(SCC(=O)Nc3ccccc3C(=O)O)nc21,i,4%,i,8,-24%
Cc1ccccc1CCNC(=O)c1ccc(Cl)c(S(=O)(=O)N2CC(C)OC(C)C2)c1 (stereo not drawn),5.2µM*,-22%,1.8µM*,-8,2%
CCCCNCCS(=O)(=O)NCc1ccc(OC)cc1,i,9%,i,9,3%
Cc1ccccc1CN1CCc2c(OCC(=O)N3CCCc4ccccc43)cccc2C1=O,21µM*,?,?,?,?
Cc1ccc(NC(=O)c2ccc(OC(=S)N3CCOCC3)cc2)cc1,i,?,6.5µM*,-6,-21%
COc1ccc(N2CCN(C3CCCN(S(=O)(=O)c4ccc(C)cc4C)C3)CC2)cc1 (stereo not drawn),26µM*,-13%,i,?,0%
COc1ccc(Br)cc1CN(C)CC(O)COc1ccc(Br)cc1 (stereo not drawn),i,?,i,-85*,21µM*
CCCCCCNC1=NCCS1,i,-5%,?,9,-6%
CC(CC(=O)Nc1ccc(Cl)c(S(=O)(=O)N2CCOCC2)c1)c1ccccc1 (stereo not drawn),4.6µM*,-13%,2.1µM*,-18,18µM*
O=C(CS(=O)(=O)Cc1ccccc1)Nc1nc2c(s1)CCCC2,i,14%,i,-1,1%
O=[N+]([O-])c1ccccc1OCCCn1cnc2ccccc21,i,-14%,7.3µM*,-24,-15%
Clc1ccc(OCCn2cnc3ccccc32)c(Cl)c1,?,?,16µM*,-29,-24%
CCCc1nc2nc(C)c(NS(=O)(=O)c3ccc(C4CCCCC4)cc3)c(=O)n2[nH]1,i,-1%,i,18,0%
Oc1c(CN2CCN(c3ccccn3)CC2)cc(Cl)c2cccnc12,?,?,5.2µM*,1,?
O=C(/C=C/c1ccccc1)N(Cc1cccc(Cl)c1)C1CCS(=O)(=O)C1 (stereo not drawn),i,-2%,i,-23,3%
COc1ccc(N(CC(=O)Nc2ccccc2F)S(=O)(=O)c2ccc(OC)c(OC)c2)cc1,i,-2%,i,-3,9%
Nc1nnnn1/N=C\c1ccc(Cl)c([N+](=O)[O-])c1,i,-3%,i,-61*,-2%
